# Assay results: PubChem BioAssay (NCATS)
# Inconclusive results are not listed. Where a call stands in place of a potency, no number is given. Activity calls are given as the source filed them. Calls follow the shape of the dose curve; as a rule, active = well fitted curve in the direction sought with a large enough effect; inconclusive = small, poorly fitted or top-dose-only effect, or another doubt; inactive = no such curve, though single readings can be large; an effect the other way counts as inactive or inconclusive.
# Legend:
# [1] = tested on: Zika virus NS2B-NS3 protease; experiment: Primary screen GU AMC qHTS for Zika virus inhibitors (AID 1347154); also: nearly all actives have a fitted effect of over 70% in size
# Procedure, shortened: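 Fluorogenic AMC-substrate cleavage by noncovalent NS2B-NS3 protease complex (25 nM, pH 8.0 Tris buffer with Tween 20) followed for 15 minutes at room temperature (~20% conversion). Percent inhibition from ex340/em450 signal change, fitted by 4-parameter Hill equation.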
# [2] = qHTS to identify inhibitors of the type 1 interferon - major histocompatibility complex class I in skeletal muscle: primary screen against the NCATS Mechanism Interrogation Plate v5.0 (MIPE) Libary (AID 1347411); also: nearly all actives have a fitted effect of over 65% in size; also: potency is read from the fitted curve at half-maximal effect
# Procedure, shortened: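 HLA-B HiBit myoblasts, dexamethasone-free medium + 4 ng/ml IFN-b, 24 h compound, 11-pt 1:3 from 46 uM final. Readout: Nano-Glo HiBiT lytic luminescence after 10 min lysis, RT.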
# [3] = Confirmatory screen GU Rhodamine qHTS for Zika virus inhibitors qHTS (AID 1347157); also: nearly all actives have a fitted effect of over 70% in size; also: potency is read from the fitted curve at half-maximal effect
# Procedure, shortened: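 A qHTS format was used, with compound concentrations ranging up to 114 microM. Each compound was preincubated with 25 nM NS2B-NS3 protease, and the substrate was then added at 1.5 microM. Curves were fitted with a 4-parameter Hill model.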
# [4] = tested on: Zika virus NS2B-NS3 protease (linked); experiment: 384 well plate NINDS AMC confirmatory qHTS for Zika virus inhibitors (AID 1347163); also: nearly all actives have a fitted effect of over 50% in size; also: potency is read from the fitted curve at half-maximal effect
# Procedure, shortened: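 Enzyme (5, 30 or 60 nM final) first met test compounds for ~15 min. The AMC-tagged peptide Ac-VKTGKR-AMC followed at 30 microM. Fluorescence was then recorded at 25 min and scaled against no-enzyme and no-inhibitor wells.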
# [5] = ZIKV-mCherry secondary qHTS for Zika virus inhibitors (AID 1347158); also: top concentration of the series differs between compounds
# Procedure, shortened: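 Read-out is percent infection: mCherry-positive Vero cells (nuclear-proximal intensity >450 RFU, 3 SD above negative controls) counted by high-content imaging of Hoechst-stained, PFA-fixed wells after 48-72 h with ZIKV-mCherry at MOI 1 and compound.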
# [6] = target: Calcium and integrin-binding protein 1 (Homo sapiens) (UniProt Q99828); experiment: Confirmatory qHTS for Identification of Calcium Integrin Binding Protein 1 (CIB1) Competitor (AID 1508617); also: nearly all actives have a fitted effect of over 65% in size; also: potency is read from the fitted curve at half-maximal effect
# Procedure, shortened: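 Confirmatory qHTS measures displacement of a FITC-alphaIIb peptide (100 nM) from CIB1-GST (1 uM) by fluorescence polarization. Calcium-containing HEPES buffer, pH 7.4; two 15 min room-temperature incubations.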
# [7] = qHTS to identify inhibitors of the type 1 interferon - major histocompatibility complex class I in skeletal muscle: primary screen against the NCATS Pharmaceutical Collection (AID 1347407);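 also: luminescence of HiBiT knocked into endogenous HLA-B as interferon-induced MHC class I level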
# Procedure, shortened: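 Compounds […] were added to CRISPR-engineered HLA-B-HiBiT C25cl48 human myoblasts with 4.0 ng/ml IFN-beta. After 24 hrs at 37 C, cells were lysed and HiBiT luminescence measured.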
# [8] = tested on: Zika virus NS2B-NS3 protease (linked construct); experiment: 384 well plate NINDS Rhodamine confirmatory qHTS for Zika virus inhibitors (AID 1347164);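 also: fluorescence from protease cleavage of Ac-LKRR-rhodamine 110 substrate; potency is read from the fitted curve at half-maximal effect; nearly all actives have a fitted effect of over 65% in size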
# Procedure, shortened: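 Fluorescence at 485/538 nm was measured 25 minutes after adding 10 microM Ac-LKRR-Rd substrate, in the dark at room temperature. The protease (5, 30 or 60 nM final) had been preincubated ~15 minutes with compound; aprotinin as control.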
# Calcium and integrin-binding protein 1 (Homo sapiens), sequence (Q99828 whole entry, looked up): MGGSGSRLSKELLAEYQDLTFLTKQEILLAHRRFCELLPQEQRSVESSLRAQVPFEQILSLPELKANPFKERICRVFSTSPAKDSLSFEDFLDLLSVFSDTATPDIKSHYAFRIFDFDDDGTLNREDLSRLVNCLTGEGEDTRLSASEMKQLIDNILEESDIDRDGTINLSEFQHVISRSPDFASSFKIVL
structure (smiles),measurement,setting,value
CC(C)(F)C[C@H](N[C@@H](c1ccc(-c2ccc(S(C)(=O)=O)cc2)cc1)C(F)(F)F)C(=O)NC1(C#N)CC1,Potency,[1],inactive
same,Potency,[2],inactive
O=C(NCCCCN1CCOCC1)c1cc2ccccc2o1,Potency,[1],inactive
same,Potency,[2],inactive
CCC(C)SSc1ncc[nH]1 (centres undefined),Potency,[1],inactive
same,Potency,[2],inactive
CC(C)C[C@@H](N)[C@H](O)C(=O)N[C@H](C(=O)N[C@H](C(=O)N[C@@H](CC(=O)O)C(=O)O)C(C)C)C(C)C,Potency,[1],inactive
same,Potency,[2],inactive
CN(C)N=Nc1nc[nH]c1C(N)=O,Potency,[1],inactive
same,Potency,[2],inactive
CN1C(=O)C[C@H](C(=O)N[C@@H](Cc2cnc[nH]2)C(=O)N2CCC[C@@H]2C(N)=O)NC1=O,Potency,[1],inactive
same,Potency,[2],inactive
CCOC(=O)c1c(CSc2ccccc2)n(C)c2cc(Br)c(O)c(CN(C)C)c12,Potency,[1],inactive
same,Potency,[2],inactive
COc1cc2ncn(-c3cc(OCc4ccccc4S(C)(=O)=O)c(C#N)s3)c2cc1OC,Potency,[1],inactive
same,Potency,[2],inactive
Cc1ccc(S(=O)(=O)Nc2nc3ccccc3nc2Nc2ccc3nsnc3c2)cc1,Potency,[1],inactive
same,Potency,[2],inactive
CNC(=O)[C@H](Cc1ccccc1)NC(=O)[C@H](CC(C)C)[C@H](CSc1cccs1)C(=O)NO,Potency,[1],inactive
same,Potency,[2],inactive
Cc1cccc(Nc2nc(N[C@@H]3CCCC[C@H]3N)ncc2C(N)=O)c1,Potency,[1],inactive
same,Potency,[2],13.1 µM (active)
O=C(O)CCC=CCC[C@@H]1[C@H](N2CCCCC2)[C@@H](O)C[C@@H]1OCc1ccc(-c2ccccc2)cc1,Potency,[1],inactive
same,Potency,[2],inactive
CCCCC[C@H](O)C=C[C@H]1[C@H](O)CC(=O)[C@H]1CC=CCCCC(=O)O,Potency,[1],inactive
O=S(=O)(O)c1ccc2cc(N=Nc3cc(S(=O)(=O)O)c4cccnc4c3O)ccc2c1,Potency,[3],1.39 µM (active)
same,Potency,[4],79.4 µM (active)
Cc1ccc2c(c1)C(=O)[C@]1(O)CCN(c3ccccc3)C1=N2,Potency,[3],inactive
C[C@H]1COC2=C1C(=O)C(=O)c1c2ccc2c1CCCC2(C)C,outcome,[5],inactive
same,Potency,[6],inactive
O=C(Nc1ccccc1)Nc1ccc(-c2ccc(C(=O)[C@H]3CCC[C@H]3C(=O)O)cc2)cc1,Potency,[4],inactive
COc1ccc(-c2nc3ccc(C4=NNC(=O)CC4C)cc3[nH]2)cc1 (centres undefined),outcome,[7],inactive
CN(C)CC[C@H](CSc1ccccc1)Nc1ccc(S(=O)(=O)NC(=O)c2ccc(N3CCN(Cc4ccccc4-c4ccc(Cl)cc4)CC3)cc2)cc1[N+](=O)[O-],Potency,[8],0.708 µM (active)
CO[C@@H]1C(N(C)C(=O)c2ccccc2)C[C@H]2O[C@]1(C)n1c3ccccc3c3c4c(c5c6ccccc6n2c5c31)C(=O)NC4=O (some centres undefined),Potency,[6],15.8 µM (active)
